Data as given in PubChem BioAssay (EPA / NIEHS).
Calls of active or inactive are those of the source. Rule for the calls: active = hit-call score of the fitted dose curve at least 0.9, where 1 is the maximum; inactive = score below 0.9.

Test: ATG_PPRE_CIS: Attagene CIS-FACTORIAL HepG2 Assay for human Peroxisome Proliferator-activated Response Element (PPRE) (AID 2282958)
Conditions: HepG2 PPRE cis-element reporter, Attagene transcription factor profiling; actives raise or lower the signal
Description: ATG_CIS is a cell-based, multiplexed-readout assay that uses HepG2, a human liver cell line, with measurements taken at 24 hours after chemical dosing in a 24-well plate.ATG_PPRE_CIS is one of 52 assay component(s) measured or calculated from the ATG_CIS assay. It is designed to make measurements of mRNA induction, a form of inducible reporter, as detected with fluorescence intensity signals by Reverse transcription polymerase chain reaction (RT-PCR) and Capillary electrophoresis technology.Data from the assay component ATG_PPRE_CIS was analyzed into 1 assay endpoint. This assay endpoint, ATG_PPRE_CIS, was analyzed with bidirectional fitting relative to DMSO as the negative control and baseline of activity. Using a type of inducible reporter, measures of mRNA for gain or loss-of-signal activity can be used to understand the reporter gene at the transcription factor-level as they relate to the gene PPARA and PPARD and PPARG. Furthermore, this assay endpoint can be referred to as a primary readout, because this assay has produced multiple assay endpoints where this one serves a reporter gene function. To generalize the intended target to other relatable targets, this assay endpoint is annotated to the nuclear receptor intended target family, where the subfamily is non-steroidal.
Human liver HepG2 cells are transiently transfected with multiple reporter transcription units (MRTUs) in 6-well plates using FuGene 6 reagent (Roche; 3 ml FuGene/1 mg DNA). The MRTU constructs are regulated by a cis-regulating element (promoter). […] A major difference between the CIS and TRANS system is that in CIS activities of endogenous TFs are measured, whereas the TRANS assay evaluates changes in activities of exogenous, chimeric NR-Gal4 proteins. […] At the end of 24 hour incubation, total RNA was isolated using TriZol reagent (Invitrogen). The isolated RNA is then reverse-transcribed using oligo(dT) primer and Mo-MLV reverse transcriptase (Invitrogen) with DNAse I (Ambion) treatment for 30 min. The one-tenth of the produced cDNA was amplified by PCR using Taq DNA polymerase (Invitrogen) and two reporter sequence-specific primers. The PCR products were fluorescently labeled by primer extension with 6-arboxyfluorescein (6-FAM) 5'-labeled reporter sequence-specific primer (2 min at 95 C, 20 s at 68 C and 10 min at 72 C) and these products were digested with 5U of HpaI (New England Biolabs) for 2h at 37 C. The fragments were purified using Qiaquick PCR columns (Qiagen), analyzed on an ABI 3130xL genetic analyzer (Applied Biosystems) with peak positions identified by using a set of X-rhodamine (ROX)-labeled MapMarker1000 molecular weight standards (BioVentures). The raw capillary electrophoresis data was processed using Attagraph software (Attagene).
With CCCCCCOC(=O)CCC the outcome was “inactive”.
In the case of CCCCSCCCC, the outcome is reported as “inactive”.
With C[Si]1(C)O[Si](C)(C)O[Si](C)(C)O1 the outcome was “inactive”.
In the case of O=C1OC(=O)c2c(Cl)c(Cl)c(Cl)c(Cl)c21, the AC50 is reported as 177 µM (active).
In the case of C#CC(C)(O)CC(C)C (stereo not given), the outcome is reported as “inactive”.
With C1CCCCC1 the outcome was “inactive”.
With CCCC(O)C(O)CO (stereo not given) the outcome was “inactive”.
In the case of Cc1ccc(S(=O)(=O)Oc2ccc(N=Nc3ccc(-c4ccc(N=Nc5c(O)ccc6cc(S(=O)(=O)O)cc(S(=O)(=O)O)c56)c(C)c4)cc3C)cc2)cc1, the outcome is reported as “inactive”.
For Nc1ccccc1[N+](=O)[O-], the outcome was “inactive”.
With C=C1CC[C@H](O)C/C1=C/C=C1\CCC[C@]2(C)[C@@H]([C@H](C)/C=C/[C@H](C)C(C)C)CC[C@@H]12 the outcome was “inactive”.
For C=CCOC(=O)CCCCCC, the outcome was “inactive”.
With O=C(O)CNc1ccccc1 the outcome was “inactive”.
With O=C1OC2(c3ccccc31)c1ccc(O)c(Br)c1Oc1c2ccc(O)c1Br the outcome was “inactive”.
With CCCCCCCCCCCC(=O)OC[C@@H](O)[C@H]1OC[C@H](O)[C@H]1O the outcome was “inactive”.
With CC(C)(C)C1=CC(=O)C(C(C)(C)C)=CC1=O the AC50 was 13.4 µM (active).
In the case of CCC1(C)NC(=O)NC1=O (stereo not given), the outcome is reported as “inactive”.
With OC[C@H]1O[C@@H](Oc2ccc(O)cc2)[C@H](O)[C@@H](O)[C@@H]1O the outcome was “inactive”.
For CC(=O)C(C)O (stereo not given), the outcome was “inactive”.
With CCCCC(CC)COC(C)=O (stereo not given) the outcome was “inactive”.
For Cc1ncc[nH]1, the outcome was “inactive”.
In the case of C=Cc1ccncc1, the AC50 is reported as 13.5 µM (active).
In the case of O=C(Nc1ccc([N+](=O)[O-])cc1)Nc1ccc([N+](=O)[O-])cc1 (tested in a mixture with another compound), the outcome is reported as “inactive”.
With COc1ccc(N=Nc2cc(C)c(N=Nc3ccc(S(=O)(=O)O)cc3)cc2OC)cc1 the outcome was “inactive”.
For CC1C2CC(CC2C2CCCC(O)C2)C1(C)C (stereo not given), the outcome was “inactive”.
In the case of CCCCCCCC(=O)OCC(O)CO (stereo not given), the outcome is reported as “inactive”.
For Cc1ccc(OC(=O)c2ccccc2O)cc1, the outcome was “inactive”.
In the case of Cc1cc(=O)oc2cc(N(C)C)ccc12, the outcome is reported as “inactive”.
For C=COCCOCCOC=C, the outcome was “inactive”.
With [Cl][Au]([Cl])[Cl] the outcome was “inactive”.
In the case of COc1ccc(CCN2CCC(Nc3nc4ccccc4n3Cc3ccc(F)cc3)CC2)cc1, the outcome is reported as “inactive”.
For CC(CN=Cc1ccccc1O)N=Cc1ccccc1O (stereo not given), the outcome was “inactive”.
With CC(C)Nc1nc(N)nc(Cl)n1 the outcome was “inactive”.
With COc1ccc(OC)c(N=Nc2c(O)ccc3ccccc23)c1 the outcome was “inactive”.
With CCCC(C)=O the outcome was “inactive”.
For CC(C)=CCCC(C)CC(=O)O (stereo not given), the outcome was “inactive”.
With CC(C)(C)OC(=O)c1ccc(O)cc1 the AC50 was 87.7 µM (active).
In the case of CCCN(CCC)S(=O)(=O)c1ccc(C(=O)O)cc1, the outcome is reported as “inactive”.
For CC1(C)C2=CCCC(C)(C)[C@]23CC[C@H]1C3, the outcome was “inactive”.
With COC(=O)c1ccc(C)cc1C1=NC(C)(C(C)C)C(=O)N1 (stereo not given) (tested in a mixture with another compound) the outcome was “inactive”.
For Cc1c(C2(c3cc(Br)c(O)c(Br)c3C)OS(=O)(=O)c3ccccc32)cc(Br)c(O)c1Br, the outcome was “inactive”.
